Whole data set: some 8,300 sequences, median “log2 fold change of degron read counts, EGFP-low vs EGFP+ sorted cells (limma voom), compound-induced degradation” near -1.1, cut for the highest 2% near 3.2. The full list was thinned out, with the highest values kept by preference.
T1: CRBN, Q96SW2
T1 chain: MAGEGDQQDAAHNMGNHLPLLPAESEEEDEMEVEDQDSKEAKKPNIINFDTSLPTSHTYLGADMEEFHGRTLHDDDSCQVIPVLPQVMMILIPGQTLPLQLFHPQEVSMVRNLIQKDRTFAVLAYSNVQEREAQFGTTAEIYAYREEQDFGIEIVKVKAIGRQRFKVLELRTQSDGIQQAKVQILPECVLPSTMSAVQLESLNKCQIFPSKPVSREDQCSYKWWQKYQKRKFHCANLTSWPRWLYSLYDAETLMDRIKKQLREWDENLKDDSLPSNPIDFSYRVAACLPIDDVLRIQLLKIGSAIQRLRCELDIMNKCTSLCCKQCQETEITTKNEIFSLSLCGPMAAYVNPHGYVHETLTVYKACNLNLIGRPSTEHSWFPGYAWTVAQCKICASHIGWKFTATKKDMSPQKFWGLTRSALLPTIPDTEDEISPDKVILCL

B1: 46F_47D_49P_50I_52G_53H_54I_55F_67L_, Q9UKT9 (peptide)
chain: FDCPICGHIFTQKGNLLRHIKL
B2: 46L_47A_49P_50I_52G_53F_54W_55C_67L_, Q9UKT9 (peptide)
chain: LACPICGFWCTQKGNLLRHIKL
B3: 46F_47I_49E_50Q_52G_53A_54I_55F_67L_, Q9UKT9 (peptide)
chain: FICEQCGAIFTQKGNLLRHIKL
B4: 46F_47M_49E_50I_52G_53R_54L_55F_67L_, Q9UKT9 (peptide)
chain: FMCEICGRLFTQKGNLLRHIKL
B5: 46F_47N_49P_50I_52G_53H_54C_55F_67L_, Q9UKT9 (peptide)
chain: FNCPICGHCFTQKGNLLRHIKL
B6: 46F_47N_49D_50I_52G_53A_54W_55F_67L_, Q9UKT9 (peptide)
chain: FNCDICGAWFTQKGNLLRHIKL
B7: 46F_47T_49P_50V_52G_53A_54S_55F_67L_, Q9UKT9 (peptide)
chain: FTCPVCGASFTQKGNLLRHIKL
B8: 46F_47D_49P_50V_52G_53A_54S_55F_67L_, Q9UKT9 (peptide)
chain: FDCPVCGASFTQKGNLLRHIKL
B9: 46F_47S_49P_50V_52G_53A_54S_55F_67L_, Q9UKT9 (peptide)
chain: FSCPVCGASFTQKGNLLRHIKL
B10: 46F_47K_49P_50V_52G_53A_54S_55F_67L_, Q9UKT9 (peptide)
chain: FKCPVCGASFTQKGNLLRHIKL
B11: 46F_47A_49P_50V_52G_53A_54S_55F_67L_, Q9UKT9 (peptide)
chain: FACPVCGASFTQKGNLLRHIKL
B12: 46F_47F_49P_50V_52G_53A_54S_55F_67L_, Q9UKT9 (peptide)
chain: FFCPVCGASFTQKGNLLRHIKL
B13: 46F_47Q_49P_50V_52G_53A_54S_55F_67L_, Q9UKT9 (peptide)
chain: FQCPVCGASFTQKGNLLRHIKL
B14: 46F_47N_49P_50V_52G_53A_54S_55F_67L_, Q9UKT9 (peptide)
chain: FNCPVCGASFTQKGNLLRHIKL
B15: 46F_47E_49P_50V_52G_53A_54S_55F_67L_, Q9UKT9 (peptide)
chain: FECPVCGASFTQKGNLLRHIKL
B16: 46F_47V_49P_50V_52G_53A_54S_55F_67L_, Q9UKT9 (peptide)
chain: FVCPVCGASFTQKGNLLRHIKL
B17: 46F_47G_49P_50V_52G_53A_54S_55F_67L_, Q9UKT9 (peptide)
chain: FGCPVCGASFTQKGNLLRHIKL
B18: 46F_47M_49P_50V_52G_53A_54S_55F_67L_, Q9UKT9 (peptide)
chain: FMCPVCGASFTQKGNLLRHIKL

Target: T1, CRBN, Q96SW2
Assay: log2 fold change of degron read counts, EGFP-low vs EGFP+ sorted cells (limma voom), compound-induced degradation; higher = more compound-induced degradation of the degron-EGFP fusion; degrons are variants of IKZF1/3 zinc finger 2; compound dose not given here
Conditions: Jurkat, 18 h
Protocol: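 Pooled library of 8380 IKZF3 ZF2 degron mutants (positions 146-167 varied within the IKZF3 130-189 degron; only the varied core is printed, flanks not printed) fused to EGFP with IRES-mCherry, lentivirally expressed in Jurkat cells. mCherry+ cells were treated with one IMiD compound for 18 h (dose not stated) and FACS-sorted into EGFP-low and EGFP+ populations. Degron sequences were counted by NGS, and log2FC (EGFP-low vs EGFP+) was estimated by limma voom over 3 biological replicates.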

[1] = compound: compound 19 (5-tert-butyl-thalidomide)
[2] = compound: compound 22 (5-morpholino-thalidomide)
[3] = compound: compound 33 (diphenyl IMiD analogue)
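Further: pooled lentiviral library of zinc finger degron-EGFP fusions in mCherry-positive Jurkat cells, FACS-sorted after compound exposure, with degron abundance counted by next-generation sequencing.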

Sequence | log2 fold change of degron read counts [1] | log2 fold change of degron read counts [2] | log2 fold change of degron read counts [3] | log2 fold change of degron read counts (compound: thalidomide)
B1 | -2.28 | -2.43 | -1.8 | -1.37
B2 | 2.95 | 2.34 | 2.58 | 2.45
B3 | -2.04 | -1.4 | -0.144 | -0.929
B4 | -2.26 | -3.02 | -1.18 | -0.917
B5 | -2.1 | -3.11 | -1.84 | -2.15
B6 | -1.24 | -2.06 | -2.22 | -2.05
B7 | 1.45 | 2.72 | 2.67 | 2.79
B8 | 2.73 | 0.654 | 1.35 | 1.92
B9 | 3.33 | 2.24 | 2.42 | 1.71
B10 | 1.07 | -1.4 | -1.51 | 0.152
B11 | 3.54 | 2.15 | 1.39 | 1.39
B12 | 3.04 | 3.18 | 2.27 | 1.42
B13 | 2.35 | 2.72 | 2.38 | 3.6
B14 | 2.78 | 1.17 | 1.06 | 0.433
B15 | 1.95 | -0.732 | 2.2 | 2.9
B16 | 0.217 | 2.83 | 2.01 | 2.79
B17 | 3.39 | 2.36 | 2.57 | 1.08
B18 | 1.06 | 2.04 | 2.75 | 2.02

From the supplement of paper PMC12645437, “Orthogonal IMiD-Degron Pairs Induce Selective Protein Degradation in Cells” (ACS Chemical Biology, 2025)
